Among the test systems are NCI-H23 lung; NCI-H226 lung; NCI-H322M lung; HOP-62 NSCLC; NCI-H460 lung; HOP-92 NSCLC; A549/ATCC NSCLC; 786-0 renal; COLO 205 colon; DU-145 prostate; K-562 leukemia; MDA-MB-231 breast; RXF 393 renal; SF-268 CNS; SF-295 CNS; SF-539 CNS; UACC-257 melanoma; M14 melanoma; MALME-3M melanoma.
Holding throughout (experiment): NCI-60 one-dose screen, 48 h (100 = growth as untreated, 0 = no growth, -100 = all killed)
Holding throughout (details): 10 µM unless noted

The record followed here is PubChem BioAssay (NCI).

This is part of a sample that, as a whole, favours compounds with a hit. Of some 83,000 tested, about 20% had one in any assay.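 A percent growth of 40 corresponds to 60% growth inhibition; 0 means no net growth; -100 means all cells died. Active threshold: below 10.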 Unmarked numbers belong to inactive results. Activity calls are given as the source filed them.

As to `CC[C@@H](C)/C=C(C)/C=C/C(O)=C1\C(=O)N[C@@H](Cc2ccc(OC(=O)[C@@](OC)(c3ccccc3)C(F)(F)F)cc2)C1=O`, the growth in the assay on NCI-H23 lung is 99.2%; in the assay on NCI-H226 lung it was 104%; in the assay with NCI-H322M lung it was 91%; in the assay on HOP-62 NSCLC it was 110%; with NCI-H460 lung, 79.8%; in the assay on HOP-92 NSCLC it was 41.5%. In addition, the growth was 97.2% with A549/ATCC NSCLC; 90.8% in the assay on 786-0 renal; 118% with COLO 205 colon; 73.2% with DU-145 prostate; 9.3% (active) with K-562 leukemia; 89.5% in the assay on MDA-MB-231 breast. In addition, the growth was 109% in the assay on RXF 393 renal; 61.9% with SF-268 CNS; 74.2% in the assay on SF-295 CNS; 114% in the assay on SF-539 CNS; 94% with UACC-257 melanoma; 97% with M14 melanoma.

On to `CC(NC(=O)Oc1cccc2ccccc12)c1ccccc1` (centres undefined), for which the growth is 92.8% with NCI-H23 lung; 99.7% with NCI-H226 lung; 107% in the assay on NCI-H322M lung; 100% in the assay with HOP-62 NSCLC; 105% with NCI-H460 lung; 103% with HOP-92 NSCLC. Further, the growth with A549/ATCC NSCLC was 73.1%; in the assay with 786-0 renal it was 103%; in the assay on COLO 205 colon it was 110%; with DU-145 prostate, 107%; with K-562 leukemia, 84.1%; with MDA-MB-231 breast it was 77.6%. Besides, the growth with RXF 393 renal was 105%; in the assay on SF-268 CNS, 78.1%; in the assay with SF-295 CNS, 107%; in the assay with SF-539 CNS it was 97.9%; in the assay with UACC-257 melanoma, 73.2%; in the assay with M14 melanoma it was 107%.

As to `Cc1[nH]cnc1/C=C1\SC(N2CCCCC2)=NC1=O`, the growth is 101% in the assay with NCI-H23 lung; 96.2% with NCI-H226 lung; 123% with NCI-H322M lung; 105% with HOP-62 NSCLC; 109% with NCI-H460 lung; 100% with HOP-92 NSCLC. The growth in the assay with A549/ATCC NSCLC was 96.8%; in the assay with 786-0 renal it was 94.7%; in the assay with COLO 205 colon it was 114%; in the assay on DU-145 prostate, 125%; in the assay on K-562 leukemia it was 96.8%; with MDA-MB-231 breast it was 96.8%. In addition, the growth in the assay on RXF 393 renal was 96.3%; in the assay on SF-268 CNS, 114%; with SF-295 CNS, 130%; in the assay on SF-539 CNS it was 100%; in the assay on UACC-257 melanoma it was 105%; in the assay with M14 melanoma, 103%.

For the molecule `COc1ccc(CC(=O)Nc2nn3c(-c4cc(C(F)(F)F)cc(C(F)(F)F)c4)nnc3s2)cc1`, the growth in the assay on NCI-H23 lung is 35.2%; in the assay on NCI-H226 lung, 62.8%; with NCI-H322M lung it was 90.6%; in the assay with HOP-62 NSCLC, 98.9%; in the assay on NCI-H460 lung, 56.6%; with HOP-92 NSCLC, 15.4%. In addition, the growth with A549/ATCC NSCLC is 78.1%; with COLO 205 colon, 104%; in the assay with DU-145 prostate, 86%; in the assay with K-562 leukemia it was 62.4%; in the assay with MALME-3M melanoma, 80.9%; in the assay on MDA-MB-231 breast it was 88%. For the same molecule, the growth in the assay with SF-268 CNS is 85.8%; in the assay on SF-295 CNS it was 66.1%; in the assay on SF-539 CNS, 65.7%; in the assay with UACC-257 melanoma, 58.2%; in the assay on M14 melanoma, 97%.

For `Cc1cccc2nnc(-c3ccccc3)n12`, the growth with NCI-H23 lung is 104%; with NCI-H226 lung it was 106%; in the assay with NCI-H322M lung it was 104%; with HOP-62 NSCLC, 125%; with NCI-H460 lung it was 108%; in the assay on HOP-92 NSCLC, 105%. Further, the growth in the assay with A549/ATCC NSCLC is 94.4%; in the assay on 786-0 renal it was 94.8%; with COLO 205 colon it was 118%; in the assay with DU-145 prostate, 124%; with K-562 leukemia, 100%; in the assay on MDA-MB-231 breast, 94.5%. In addition, the growth in the assay with RXF 393 renal is 117%; in the assay with SF-268 CNS, 111%; with SF-295 CNS it was 109%; in the assay with SF-539 CNS it was 108%; in the assay with UACC-257 melanoma, 105%; in the assay with M14 melanoma, 102%.

On to `COc1ccc(C2=NN(C(N)=S)C(c3ccc4c(c3)OCO4)C2)cc1` (centres undefined), for which the growth in the assay with NCI-H23 lung is 26.7%; in the assay on NCI-H226 lung, 58.2%; in the assay with NCI-H322M lung it was 25.6%; with HOP-62 NSCLC, 46.7%; with NCI-H460 lung, 42.6%; in the assay on HOP-92 NSCLC it was 54%. For the same molecule, the growth was 58.6% in the assay with A549/ATCC NSCLC; 30.6% in the assay with 786-0 renal; 56.5% in the assay with COLO 205 colon; -3.99% (active) in the assay on DU-145 prostate; 5.68% (active) in the assay with K-562 leukemia; 48.7% in the assay with MDA-MB-231 breast. Also, the growth was 48.5% with RXF 393 renal; 21.5% in the assay on SF-268 CNS; -9.16% (active) in the assay with SF-295 CNS; 21.4% in the assay with SF-539 CNS; 38% in the assay on UACC-257 melanoma; 21.6% in the assay on M14 melanoma.

In the case of `CSc1nc2nc3c(nc2c(=O)n1C)C(=O)c1ccccc1C3=O`, the growth with NCI-H23 lung was -26.4% (active); in the assay with NCI-H226 lung, -55.6% (active); in the assay on NCI-H322M lung it was -89.8% (active); with HOP-62 NSCLC, -97.9% (active); with NCI-H460 lung, -62% (active); with HOP-92 NSCLC, -40% (active). For the same molecule, the growth is -67.3% (active) with A549/ATCC NSCLC; -50.5% (active) in the assay on 786-0 renal; -86.2% (active) in the assay with COLO 205 colon; -89.7% (active) in the assay with DU-145 prostate; -93% (active) with MALME-3M melanoma; -4.27% (active) in the assay with MDA-MB-231 breast. Also, the growth is -79.3% (active) with RXF 393 renal; -17.9% (active) with SF-268 CNS; -93.4% (active) with SF-295 CNS; -99.8% (active) with SF-539 CNS; -84.6% (active) in the assay on M14 melanoma.

`CCCCCCCCCCCCC1CCCC(C)C1` (centres undefined): the growth in the assay with NCI-H23 lung is 105%; in the assay on NCI-H226 lung, 99.8%; in the assay with NCI-H322M lung it was 95%; in the assay with HOP-62 NSCLC, 90.5%; in the assay on NCI-H460 lung, 101%; with HOP-92 NSCLC, 69.1%. The growth is 93.1% in the assay on A549/ATCC NSCLC; 92.3% with 786-0 renal; 98.1% in the assay with COLO 205 colon; 109% in the assay on DU-145 prostate; 93.3% with MALME-3M melanoma; 105% in the assay with MDA-MB-231 breast. Also, the growth in the assay on RXF 393 renal was 109%; in the assay on SF-268 CNS, 110%; in the assay on SF-295 CNS, 90.1%; with SF-539 CNS, 118%; with M14 melanoma, 106%.

For the molecule `O=c1c2c(=NCCCN3CCCC3)cc3c(=O)n(CCCN4CCCC4)c(=O)c4c(NCCCN5CCCC5)cc(c(O)n1CCCN1CCCC1)c2c4-3`, the growth in the assay on NCI-H23 lung was -2.37% (active); in the assay on NCI-H226 lung, -26.3% (active); in the assay with NCI-H322M lung, -29.5% (active); with HOP-62 NSCLC it was -13.7% (active); in the assay on NCI-H460 lung, -32.1% (active); in the assay on HOP-92 NSCLC it was 0.433% (active). Also, the growth in the assay on A549/ATCC NSCLC is 7.79% (active); in the assay with 786-0 renal it was -13.9% (active); in the assay on COLO 205 colon, -68.4% (active); in the assay on DU-145 prostate, -16.1% (active); with K-562 leukemia it was 6.04% (active); with MDA-MB-231 breast, -9.58% (active). The growth in the assay on RXF 393 renal was -67.6% (active); with SF-268 CNS, -7.1% (active); in the assay with SF-295 CNS, -42.5% (active); with SF-539 CNS it was -32.6% (active); with UACC-257 melanoma, -29.8% (active); in the assay with M14 melanoma it was -63.1% (active).
